Test [1] concerns the target Luciferin 4-monooxygenase (Photinus pyralis) (UniProt P08659). The test is described as follows: qHTS assay to identify small molecule inhibitors of firefly luciferase (AID 1224835). For activity change, negative = inhibition: series mostly up to about 120 µM. Note: nearly all actives have a fitted effect of over 25% in size. Note: potency is the fitted concentration of half-maximal effect. In a few lines: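 Quantitative HTS format; KM concentrations of both substrates. Purified P. pyralis FLuc activity quantified from luminescence images.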
(In general: qHTS replaces the single test concentration by a dilution series.)

Test [2] in a line: qHTS assay to identify small molecule antagonists of the constitutive androstane receptor (CAR) signaling pathway - cell viability counter screen (AID 1224837). Note: series mostly up to about 92 µM; nearly all actives have a fitted effect of over 45% in size. The method, boiled down: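 HepG2-CYP2B6-hCAR cells, 2500/well, 4 hr pre-incubation; compound titration, 15 conc.; CITCO 50 nM final; 23 hr, 37 C/5% CO2; CellTiter-Fluor, fluorescence intensity.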
Test [3] concerns the target Nuclear receptor subfamily 1 group I member 3 (Homo sapiens) (UniProt Q14994). Description: qHTS assay to identify small molecule antagonists of the constitutive androstane receptor (CAR) signaling pathway (AID 1224838).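 Note: HepG2 cells stably expressing hCAR with CYP2B6 luciferase reporter stimulated by CITCO; nearly all actives have a fitted effect of over 40% in size.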 In a few lines:
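HepG2-CYP2B6-hCAR cells; 4 h pre-incubation; cpd (15 conc) + CITCO 50 nM final; 24 h, 37 C/5% CO2; ONE-Glo, luminescence.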

For test [4] the target is unchanged. The test is described as follows: qHTS assay to identify small molecule agonists of the constitutive androstane receptor (CAR) signaling pathway (AID 1224839).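 Note: HepG2 cells stably carrying human CAR and a CYP2B6 luciferase reporter; series mostly up to about 92 µM; nearly all actives have a fitted effect of over 15% in size.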 The method, boiled down:
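Cells were plated and incubated 4 hrs, then dosed with compounds at 15 concentrations. PK11195 was added to 0.75 uM final. After 24 hrs at 37 C, luciferase luminescence was measured.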

Test [5] is described as follows: qHTS assay to identify small molecule antagonists of the estrogen related receptor signaling pathway with the pleiotropic PPARgamma coactivator (PGC) from Tox21 10K library - cell viability counter screen (AID 1224840; active = well fitted cell-killing curve with a large enough effect in the repeat runs, not every such curve was filed as active; note: nearly all actives have a fitted effect of over 40% in size). The method, boiled down: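 PGC/ERR cells, 2,000/well; 6 h pre-incubation 37 C/5% CO2; cpd in DMSO via pin tool; 17.5 h 37 C; CellTiter-Fluor, 30 min; fluorescence.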

A short description of test [6]: qHTS assay to identify small molecule antagonists of the estrogen related receptor signaling pathway with the pleiotropic PPARgamma coactivator (PGC) from Tox21 10K library (AID 1224841; call rule not given here; note: series mostly up to about 92 µM; actives are mostly falling curves and most rising ones were filed inactive; nearly all actives have a fitted effect of over 50% in size). In a few lines:
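PGC/ERR cell line, 2,000 cells/well; 6 h pre-incubation 37 C/5% CO2; compounds (DMSO) pinned in; 18 h, 37 C; One-Glo, 30 min RT; luminescence.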

Test [7] is described as follows: qHTS assay to identify small molecule agonists of the estrogen related receptor signaling pathway with the pleiotropic PPARgamma coactivator (PGC) from Tox21 10K library (AID 1224842). Note: nearly all actives have a fitted effect of over 15% in size. In a few lines:
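PGC/ERR reporter cells (NTP line) were seeded 2,000 per well, rested 6 h at 37 C/5% CO2, then pin-dosed with compounds in DMSO for 18 h at 37 C; luciferase read by One-Glo luminescence after 30 min at room temperature.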

In test [8] the target is Thyrotropin receptor (Homo sapiens) (UniProt P16473). The test is described as follows: qHTS assay to identify small molecule agonists of the thyroid stimulating hormone receptor (TSHR) signaling pathway (AID 1224843; calls by dose curve; note: nearly all actives have a fitted effect of over 45% in size; note: potency is the fitted concentration of half-maximal effect). The method, boiled down:
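Cell line HEK293 with TSHR; density 800/well. Exposure 30 min RT. Readout HTRF cAMP (cAMP-d2/anti-cAMP-cryptate), 1 h RT before reading.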

Test [9] is described as follows: qHTS assay to identify small molecule agonists of the hypoxia (HIF-1) signaling pathway - cell viability counter screen (AID 1224844; calls by dose curve; note: nearly all actives have a fitted effect of over 50% in size). In a few lines: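 ME-180 HRE-bla cells, 2,000/well, 0.5% dialyzed FBS; 5 hr settle, 17 hr compound at 37C/5% CO2; CCF4-AM reporter read first, then CellTiter-Glo luminescence after 30 min RT.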
The nature of test [10]: qHTS assay to identify small molecule agonists of the constitutive androstane receptor (CAR) signaling pathway - cell viability counter screen (AID 1224836). Note: series mostly up to about 92 µM; nearly all actives have a fitted effect of over 45% in size. The method, boiled down: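 Cells were seeded and incubated 4 hrs. Compounds were added across 15 concentrations together with PK11195 at 0.75 uM final. Plates were incubated 23 hrs at 37 C. CellTiter-Fluor was added and fluorescence measured.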

Records with an inconclusive call do not appear. Values without a mark were called inactive. Calls of active or inactive are those of the source. Unless noted, calls come from the whole dose curve; as a rule, active = well fitted curve in the direction sought with a large enough effect in the repeat runs; inconclusive = weak or mixed curves; inactive = no such curve, though single readings can be large; an effect the other way counts as inactive or inconclusive.
% is set by controls: 0 for no effect and ±100 for the full control effect.

Thyrotropin receptor (Homo sapiens), sequence (P16473 whole entry, looked up): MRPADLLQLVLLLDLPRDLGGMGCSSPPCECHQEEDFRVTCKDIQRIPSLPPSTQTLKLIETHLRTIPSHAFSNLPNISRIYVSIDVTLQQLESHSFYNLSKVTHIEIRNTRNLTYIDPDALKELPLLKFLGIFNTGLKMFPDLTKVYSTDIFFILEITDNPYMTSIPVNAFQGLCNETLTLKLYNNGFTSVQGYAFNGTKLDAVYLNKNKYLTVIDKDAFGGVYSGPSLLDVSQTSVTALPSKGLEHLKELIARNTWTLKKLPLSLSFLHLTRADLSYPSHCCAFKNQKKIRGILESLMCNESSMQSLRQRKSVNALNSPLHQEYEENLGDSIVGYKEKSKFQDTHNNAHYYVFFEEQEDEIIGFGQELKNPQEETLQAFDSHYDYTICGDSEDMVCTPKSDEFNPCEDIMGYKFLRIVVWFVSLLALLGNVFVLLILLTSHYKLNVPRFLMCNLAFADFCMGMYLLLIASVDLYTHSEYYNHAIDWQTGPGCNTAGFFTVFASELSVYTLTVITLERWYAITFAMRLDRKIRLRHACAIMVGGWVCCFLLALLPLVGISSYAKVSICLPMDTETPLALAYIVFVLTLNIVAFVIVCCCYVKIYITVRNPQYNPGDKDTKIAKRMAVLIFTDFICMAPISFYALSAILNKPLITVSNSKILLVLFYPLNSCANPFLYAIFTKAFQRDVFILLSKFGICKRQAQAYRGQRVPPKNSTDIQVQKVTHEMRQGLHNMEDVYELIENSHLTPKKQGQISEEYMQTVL
Nuclear receptor subfamily 1 group I member 3 (Homo sapiens), sequence (Q14994 whole entry, looked up): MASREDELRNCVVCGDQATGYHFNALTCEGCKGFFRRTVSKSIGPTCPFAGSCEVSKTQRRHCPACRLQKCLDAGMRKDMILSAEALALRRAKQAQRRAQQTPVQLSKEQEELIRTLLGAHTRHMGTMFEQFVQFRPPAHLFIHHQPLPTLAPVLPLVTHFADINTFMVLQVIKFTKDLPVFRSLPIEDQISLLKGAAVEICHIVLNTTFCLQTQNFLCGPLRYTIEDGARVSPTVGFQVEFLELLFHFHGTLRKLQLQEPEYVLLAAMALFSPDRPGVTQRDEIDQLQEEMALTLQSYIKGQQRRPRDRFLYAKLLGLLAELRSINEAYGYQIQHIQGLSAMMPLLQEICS
Luciferin 4-monooxygenase (Photinus pyralis), sequence (P08659 whole entry, looked up): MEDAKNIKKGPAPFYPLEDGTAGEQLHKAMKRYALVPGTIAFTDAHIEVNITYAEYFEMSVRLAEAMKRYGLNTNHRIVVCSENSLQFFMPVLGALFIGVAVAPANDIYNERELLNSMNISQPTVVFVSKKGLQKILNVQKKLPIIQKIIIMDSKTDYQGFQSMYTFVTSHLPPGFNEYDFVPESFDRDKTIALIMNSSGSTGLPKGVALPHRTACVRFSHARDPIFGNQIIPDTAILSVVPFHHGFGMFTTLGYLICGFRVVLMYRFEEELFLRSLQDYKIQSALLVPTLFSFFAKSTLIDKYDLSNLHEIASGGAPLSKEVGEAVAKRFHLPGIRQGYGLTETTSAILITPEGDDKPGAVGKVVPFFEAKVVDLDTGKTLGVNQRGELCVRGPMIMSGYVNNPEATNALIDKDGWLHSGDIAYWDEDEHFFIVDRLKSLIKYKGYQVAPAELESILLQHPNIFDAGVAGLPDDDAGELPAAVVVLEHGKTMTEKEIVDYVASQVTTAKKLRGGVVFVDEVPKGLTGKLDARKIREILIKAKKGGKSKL

`Cc1ccc(C(=O)c2ccc(CC(=O)O)n2C)cc1`: the Potency in [1] is 15.5 µM (active). Also, the compound was called inactive in test [2] and in test [5]. The Potency result in [3], in test [4], in [6], in test [7], in test [8] and in test [9] was “inactive” throughout.
Take `CCN(C=O)CC`: the Potency entry in test [1], in test [3], in [4] and in test [8] was “inactive” in each case. For the same compound, the outcome in test [2] and in test [5] was inactive.
In the case of `CO[C@@]1(NC(=O)CSC[C@@H](N)C(=O)O)C(=O)N2C(C(=O)O)=C(CSc3nnnn3C)CS[C@@H]21`, the Potency result in test [1], in [6], in test [7], in [8] and in test [9] was “inactive” throughout. The result in [2] and in test [5] was inactive.
In the case of `CC(=O)Nc1ccc(OCC(O)CNC(C)C)cc1` (configuration not stated), the Potency entry in [1], in [3], in test [4], in test [8] and in test [9] was “inactive” each time. The compound was classed as inactive in test [2].
For the compound `CN(C)C(=O)Oc1ccc[n+](C)c1`, the Potency entry in [1], in test [3], in test [4], in [7], in test [8] and in [9] was “inactive” in each case. The result in test [2] and in test [5] was inactive.
Take `COCCOCC(OC)OC`: the Potency entry in test [1], in [3], in test [4], in [6], in [7] and in test [8] was “inactive” throughout. Besides, the Potency result in test [9] was “inactive”. For the same compound, the call in test [2] and in [5] was inactive.
As to `CC1CCC(CO)CC1` (configuration not stated), the Potency entry in [1], in test [3], in test [8] and in test [9] was “inactive” throughout. Further, the compound was called inactive in test [10] and in test [5].
In the case of `CCCCCCCCCCOc1cc2c(=O)c(C(=O)OCC)c[nH]c2cc1OCC`, in [1], the activity change, negative = inhibition was -1.76% [at 10.5 µM]. Moreover, the viability change, negative = cytotoxic in [10] was 4.44% [at 8.39 µM]. The activity, negative = inhibition in [3] is 5.74% [at 8.39 µM]. Also, the activation in test [8] was -0.126% [at 8.39 µM]. Also, the activity change, negative = cytotoxicity in test [9] is 1.84% [at 6.97 µM].
Regarding `Cc1ncc([C@@H](CCCCCCc2ccc3c(n2)NCCC3)CC(=O)O)cn1`, the Potency entry in test [1] and in [9] was “inactive” in each case. Besides, the call in test [10] and in test [5] was inactive.
On to `COc1cc(C)nc(-n2nc(C)cc2OC)n1`, for which the Potency entry in test [1], in [4], in [6], in test [7], in [8] and in test [9] was “inactive” in each case. Moreover, the outcome in test [2] and in [5] was inactive.
Take `[K+]`: the Potency entry in test [1], in [3], in test [8] and in test [9] was “inactive” each time. Moreover, the compound was classed as inactive in [2] and in test [5].
With `CC(=O)O[C@@]12CO[C@@H]1C[C@H](O)[C@@]1(C)C(=O)[C@H](O)C3=C(C)[C@@H](OC(=O)[C@H](O)[C@@H](NC(=O)OC(C)(C)C)c4ccccc4)C[C@@](O)([C@@H](OC(=O)c4ccccc4)[C@H]21)C3(C)C`, the Potency result in [1] and in test [9] was “inactive” in each case. The call in test [10] and in [5] was inactive.
Regarding `COc1cc(C(=O)NCc2ccc(OCCN(C)C)cc2)cc(OC)c1OC`, the Potency result in test [1], in test [3], in test [8] and in test [9] was “inactive” each time. For the same compound, the result in test [2] was inactive.
For `Cc1nc(C2CCCCC2)c(-c2ccc(S(N)(=O)=O)c(F)c2)o1`, the Potency result in test [1], in test [3], in test [4], in test [6], in test [7] and in [8] was “inactive” throughout. The Potency result in test [9] was “inactive”. For the same compound, the compound was called inactive in test [2].
Turning to `C[C@@H]1C[C@H]2[C@@H]3C[C@H](F)C4=CC(=O)C(Cl)=C[C@]4(C)[C@@]3(F)[C@@H](O)C[C@]2(C)[C@@]1(O)C(=O)CO`, the Potency entry in test [1], in test [3] and in [8] was “inactive” in each case. The outcome in test [10] and in test [5] was inactive.
For the compound `[O-][n+]1cccc(CO)c1`, the Potency entry in test [1], in test [3], in test [8] and in [9] was “inactive” throughout. In addition, the result in [2] was inactive.
With `CCCCOCCOC(=O)COc1cc(Cl)c(Cl)cc1Cl`, the Potency entry in test [1], in test [3], in test [4], in test [8] and in test [9] was “inactive” in each case. Also, the compound was called inactive in test [2].
Turning to `CCNS(=O)(=O)c1ccc(C)cc1`, the Potency result in test [1] and in test [9] was “inactive” each time. Further, the outcome in test [10] and in test [5] was inactive.
For the compound `C=CCCCCCCCCC(=O)OCC`, the Potency entry in test [1], in test [3], in test [4], in test [6], in test [7] and in [8] was “inactive” in each case. Moreover, the Potency result in test [9] is “inactive”. Moreover, the result in test [2] and in test [5] was inactive.
In the case of `CNCC(O)c1ccc(O)c(O)c1` (configuration not stated), the Potency result in test [1], in [3], in test [6] and in test [9] was “inactive” in each case. In addition, the compound was classed as inactive in test [2] and in test [5]. Also, in test [8], the Potency is 2.98 µM (active).
Take `COc1c(N2CCNC(C)C2)c(F)cc2c(=O)c(C(=O)O)cn(C3CC3)c12` (configuration not stated): the Potency result in [1], in test [3], in [4] and in test [9] was “inactive” in each case. For the same compound, the compound was called inactive in test [10] and in [5].
For `CC(C)(C)OC(=O)c1cccc(N)c1`, the Potency in test [1] is 57.9 µM (active). For the same compound, the outcome in test [10] and in [5] was inactive. Moreover, the Potency entry in test [3], in test [8] and in test [9] was “inactive” each time.
Consider `CC(C)C1CCC(O)CC1` (configuration not stated), for which the Potency result in [1], in [3], in test [8] and in [9] was “inactive” in each case. The outcome in [10] and in test [5] was inactive.
As to `O=S(=O)(O)c1cccc2ccccc12`, the Potency entry in test [1], in test [6], in test [7] and in test [9] was “inactive” throughout. The outcome in test [10] and in [5] was inactive.
Regarding `CC(C)(CCC(=O)O)C(=O)O`, the Potency entry in test [1], in [3], in test [4] and in [9] was “inactive” in each case. The call in test [10] and in test [5] was inactive.
In the case of `COc1cccc(OC)c1C(=O)N[C@@H]1C(=O)N2[C@@H]1SC(C)(C)[C@@H]2C(=O)O`, the Potency entry in test [1], in [3], in test [4], in test [8] and in test [9] was “inactive” in each case. The compound was called inactive in [10] and in test [5].
As for `CN(C)C(=O)Oc1cccc([N+](C)(C)C)c1`, the Potency result in [1], in [3], in test [8] and in test [9] was “inactive” in each case. Besides, the result in [2] and in test [5] was inactive.
In the case of `Nc1ccn([C@@H]2O[C@H](CO)[C@@H](O)C2O)c(=O)n1` (some centres not stated), the Potency entry in test [1], in [6], in test [7] and in test [9] was “inactive” each time. In addition, the result in test [10] and in test [5] was inactive.
For `O=C(O)Cc1csc(-c2ccc(Cl)cc2)n1`, the Potency result in [1], in [3], in test [4], in test [8] and in test [9] was “inactive” in each case. Moreover, the call in [2] and in test [5] was inactive.
Regarding `CC1OC1C1CCC2(C)OC2C1` (configuration not stated), the compound was called inactive in test [10], in test [2] and in test [5]. In addition, the Potency result in [3], in test [4], in [8] and in test [9] was “inactive” throughout.
Turning to `C[C@H]1[C@H](NC(=O)/C(=N/OC(C)(C)C(=O)O)c2csc(N)n2)C(=O)N1S(=O)(=O)O` (stereo in doubt), the compound was classed as inactive in test [10], in test [2] and in test [5]. Further, the Potency result in [3], in test [4], in [8] and in test [9] was “inactive” each time.

For the origin of these results see PubChem BioAssay (Tox21).
